Compound activity from PubChem BioAssay.
Sampled rows, rich in hits. Any-hit rate of the full collection: about 12%.
Pf growth 48h: Primary qHTS for delayed death inhibitors of the malarial parasite plastid, 48 hour incubation | Potency, µM (doses to about 28.7 µM), usual class: inhibitors | P. falciparum luciferase growth in erythrocytes, 48 h | AID 504832, 2011 | actives 5.9% (n = 310,000)
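Parasite viability was followed by luminescence of a genomically integrated firefly luciferase. Cultures held 0.1% parasitemia at 2% hematocrit (final), incubated under 5% CO2 at 37 C.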
SARS PLP yeast: qHTS of Yeast-based Assay for SARS-CoV PLP; S. cerevisiae expressing SARS-CoV PLpro, growth rescue; Potency, µM (titrated, usually from 32.9 µM), most hits filed as activators; actives 0.19% (n = 330,000); AID 485353, 2010; calls by dose curve; further: nearly all actives have a fitted effect of over 55% in size
Sm TGR block: qHTS Assay for the Inhibitors of Schistosoma Mansoni Peroxiredoxins | purified TGR, DTNB reduction, TNB absorbance 405 nm | Schistosoma mansoni thioredoxin glutathione reductase (TGR), Q962Y6 | Potency, µM (highest dose often 114 µM), usual class: inhibitors | actives 3% (n = 360,000); further: nearly all actives have a fitted effect of over 60% in size
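Kinetic colorimetric format: TGR-catalysed, NADPH-driven DTNB reduction monitored via TNB absorbance. Enzyme dispensed at 20 nM; compound exposure 15 min at room temperature before reaction start.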
Pf growth 96h: Primary qHTS for delayed death inhibitors of the malarial parasite plastid, 96 hour incubation | P. falciparum luciferase reporter growth, 96 h | actives 6.9% (n = 320,000) | Potency, µM (top dose mostly 28.7 µM), hits mostly inhibitors
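Parasite growth measured via integrated firefly luciferase reporter in P. falciparum. Infected erythrocytes at 2% hematocrit, 0.05% parasitemia final were treated 96 hours at 37 C under 5% CO2, and luminescence was read.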
Numbers stand for hits; . = inactive; ? = inconclusive; / = no result given; [ ] = dose if it differs, or a comment. Unless noted, the call rests on the fitted dose curve; in most records, active means well fitted curve in the direction sought with a large enough effect; inconclusive means small, poorly fitted or top-dose-only effect, or another doubt; inactive means no such curve, though single readings can be large; an effect the other way counts as inactive or inconclusive.

SMILES	Pf growth 48h	SARS PLP yeast	Sm TGR block	Pf growth 96h
CN(C)C(=S)NC(=O)C(c1ccccc1)c1ccccc1	.	.	.	.[1.15 µM]
CCOC(=O)c1ccccc1NC(=O)c1cccc2c1C(=O)N(C1CCN(C(=O)OCC)CC1)C2	/	.	.	.
CCn1c(=O)c2cc(C(=O)NCc3cc(OC)ccc3OC)sc2c2ccccc21	/	/	.	/
Cc1cc(=O)c2c(O)c3c(O)cc(=O)c4c3c3c(cc(O)c1c23)C(C)(C)C=4O	2.7µM	/	/	1.5µM
COc1ccc(C2=CC3=C(Br)C(=O)C(C)(O)C(=O)C3=CO2)cc1 (stereo unspecified)	.	.	8.91µM	.
CC(C)c1ccc(N2C(=O)C(Cl)=C(N3CCOCC3)C2=O)cc1	.	.	.	.
Cc1ccccc1OC(=O)CSc1nnc(-c2cccs2)o1	/	/	.	/
O=C1CN(C(=O)c2ccc(S(=O)(=O)N3CCCCC3)cc2)C(c2ccc(F)cc2)c2cc(Cl)ccc2N1 (stereo unspecified)	/	/	.	/
O=C(Cn1cc(S(=O)(=O)Cc2cccc(Cl)c2)c2ccccc21)Nc1ccccc1C(F)(F)F	/	/	.	/
COc1ccc(NC(=O)c2cc(C)no2)cc1Cl	4.1µM	.	.	3.7µM
O=c1c2cn(Cc3ccccc3)c3ccccc3c-2nn1Cc1ccc(F)cc1Cl	.	.	.	.
Cc1ccc(Nc2cc(C)nc3ccc(C)cc23)cc1	.	.	.	0.042µM
COC(=O)c1cc2occc2n1Cc1nc(-c2ccccc2Cl)oc1C	.	.	.	12µM
Fc1ccccc1CSc1nnc(-c2cccnc2)o1	.	.	.	?
CCOc1ccccc1NC(=O)C1CCN(S(=O)(=O)c2c(C)noc2/C=C/c2ccco2)CC1	/	/	.	/
Cc1ccccc1NS(=O)(=O)c1ccc2[nH]cc(C(=O)NCCc3ccccc3)c(=O)c2c1	14.7µM	.	.	?
Cc1cc(C(=O)NCCc2ccc(Cl)cc2)c2c(C)nn(-c3cccc(F)c3)c2n1	/	/	.	/
COc1ccc(OC)c(CNS(=O)(=O)c2ccc(-c3coc(C)n3)cc2)c1	/	/	.	/
CCCC(=O)O[C@]1(C(=O)CCl)[C@@H](C)C[C@H]2[C@@H]3CCC4=CC(=O)C=C[C@]4(C)[C@@]3(F)C(=O)C[C@@]21C	1.65µM	.	.	1.31µM
O=C(Nc1ccc2oc(-c3cccnc3)nc2c1)c1ccco1	.	.	50.1µM	.
COc1ccc(N2CC(O)=C(c3nc(-c4ccc(Br)cc4)cs3)C2=N)cc1	.	.	.	.
Cc1ccccc1CC1(CO)CCCN(C(=O)c2ccccc2N(C)C)C1 (stereo unspecified)	?	.	.	0.928µM
O=C(Cc1cccs1)N1CCCC(c2nc3c(nnn3Cc3ccccc3Cl)c(=O)[nH]2)C1 (stereo unspecified)	5.2µM	.	.	.
CC1CN(c2nc3ccccc3nc2C(C#N)C(=O)OC2CCCCC2)CC(C)O1 (stereo unspecified)	2.1µM	.	.	?
Cc1ccc(CNc2ccc(O)cc2)cc1	?	.	11.2µM	/
SMILES	Pf growth 48h	SARS PLP yeast	Sm TGR block	Pf growth 96h
CC(C)(C)OC(=O)N1CCC(c2c(C(=O)N3CCN(C(=O)c4ccco4)CC3)cnn2-c2ccc(F)cc2F)CC1	9.3µM	?	?	.
COc1ccc(Cl)cc1NC(=S)NCc1cccnc1	.[5.75 µM]	.	13µM	?
Cc1ccc(CN2CCC(C(=O)Nc3cccc(-c4cccc(F)c4)c3)CC2)o1	.	.	?	4.7µM
O=C(CCCCCn1c(=O)[nH]c2ccsc2c1=O)NCc1ccccc1	/	/	.	/
COc1cc(/C=C/C(=O)NC(C)C2CC3CCC2C3)cc(OC)c1OC (stereo unspecified)	?	.	.	?
O=C(NCCN1CCOCC1)c1cc(-c2ccc(F)cc2)on1	.	.	.	0.294µM
CC(C)CC1NC(=O)N(CC(=O)Nc2ccc(OCc3ccccc3)cc2)C1=O (stereo unspecified)	.	.	.	.
COc1ccc(C(=O)N/N=C/c2sc(N3CCOCC3)nc2-c2ccccc2)cc1OC	?	.	.	?
Cc1nn2c(=O)cc(COC(=O)COc3ccc(F)cc3)nc2s1	/	/	.	/
COc1ccccc1NS(=O)(=O)c1ccc(N/N=C/c2c(C)nn(-c3ccccc3)c2N2CCCC2)c([N+](=O)[O-])c1	3.29µM	.	.	?
COc1cccc(-c2nnc(SCC(=O)OC(C)C)n2Cc2ccco2)c1	.	.	.	7.4µM
Nc1nc2c(s1)COc1ccccc1-2	.	.	.	.
